NadD inh – blocks S. aureus nicotinate mononucleotide adenylyltransferase | purified NadD enzyme, colorimetric absorbance read-out | inhibition, % at 20 µM | actives 0.78% (n = 360,000); in the data active means inhibition above about 26%
GRIN3A LBD mod – modulates the human NR3A ligand-binding domain | Tm shift relative to glycine control, % at 25 µM | AID 1259313 | actives 2.5% (n = 340,000) | NR3A LBD differential scanning fluorimetry, Tm shift; 0% = protein alone, 100% = glycine-bound protein;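 active means melting temperature shift of at least 10% of the positive control shift, at one fixed dose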
SMARCA2 act – SMARCA2 function activation, primary screen | MG213 cells, MMTV-luciferase reporter, dexamethasone, overnight | activation, % at 9.1 µM | actives 1% (n = 370,000); in the data active means activation above about 7.8%;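 further: 0% = vehicle wells and 100% = reference activator wells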
Vif imaging – inhibitors of HIV Vif; HEK293T cells, Vif self-association by quenched fluorescence, imaging, 24 h; inhibition, % at 7.49 µM; actives 0.35% (n = 340,000); in the data active means inhibition above about 50%, passing the limit was not always enough
esBAF inh – blocks esBAF chromatin remodeling in mouse ES cells. Bmi1-luciferase knock-in reporter, 24 h; 100% = twice the neutral-well signal. reporter increase, % at 12.5 µM. actives 2% (n = 350,000); in the data active means activation above about 40%;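 further: 0% = median of the plate's neutral control wells and 100% = double that signal; a rise in the Bmi1 reporter signal indicates esBAF inhibition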
SKN-1 inh – C. elegans SKN-1 inhibition | AID 624304 | actives 0.49% (n = 360,000) | inhibition, % at 21.8 µM | C. elegans VP596 Pgst-4::GFP/RFP ratio, acrylamide-induced, 24 h;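 active means interference check ratio from 0.5 to 1.5 plus GFP to RFP signal ratio inhibition reaching or exceeding a fixed threshold, cut at about 30% in these data, passing the limit was not always enough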
* marks the source's active call; other numbers are inactive results; · = not tested or not shown. Compounds with a hit are over-represented: about 5.2% of the library has one in this group of screens.

SMILES	NadD inh	GRIN3A LBD mod	SMARCA2 act	Vif imaging	esBAF inh	SKN-1 inh
O=C(NCCc1cccs1)C1CC(c2ccc([N+](=O)[O-])cc2)=NO1 (stereo not given)	-3.7	-0.8	7.0	-3.5	58.8*	31.8
CCN1C(=O)[C@@H]2[C@@H]3CN(S(=O)(=O)c4ccc(C)cc4)[C@@H](c4ccccc4)[C@@H]3C(=O)C[C@@H]2C1=O	-5.0	·	-5.0	22.5	-4.2	12.5
Cc1nc(-c2cccc(NS(=O)(=O)c3ccc4ccccc4c3)c2)cs1	2.0	10.4*	-1.1	-5.3	3.4	17.9
Cc1ccc(CN(C)C(=O)CCc2nc3sc4c(c3c(=O)[nH]2)CCCC4)o1	4.0	-2.7	1.3	·	·	13.5
CO[C@H]1CN(C)C(=O)c2cc(NC(=O)C3CC3)ccc2OC[C@@H](C)N(CCc2ccccc2)C[C@@H]1C	·	·	·	·	2.8	·
O=C(CN1CCOCC1)NCC[C@H]1CC[C@H](NC(=O)Nc2ccccc2)[C@H](CO)O1	·	·	·	·	-4.0	·
COc1ccc(NC(=O)c2ccc(NC(=O)CN3CCN(c4ccc(O)cc4)CC3)cc2)cc1	28.5	17.2*	-3.4	7.8	11.7	-4.7
CC(C)(C)NC(=O)C1CCC(CNS(=O)(=O)c2cccc3nsnc23)CC1 (stereo not given)	-4.9	10.5*	-2.7	4.2	·	-2.0
CCC1=[N+](CC(=O)c2ccc(C)cc2)CCn2cccc21	-0.5	-4.1	-1.9	-2.0	43.4*	-2.4
CC(=O)OC(C)C1C2=C(C(=O)CC1(C)O)C(=O)c1c(ccc(-c3ccc4c(c3O)C(=O)C3=C(C4=O)C(C(C)OC(C)=O)C(C)(O)CC3=O)c1O)C2=O (stereo not given)	45.0*	-1.0	-1.8	-8.0	·	6.7
CCOC(=O)c1ccc(N2C(=O)c3n[nH]c(C)c3C2c2ccco2)cc1 (stereo not given)	0.6	-1.2	0.6	·	1.9	5.7
Cc1cccc(CSc2ccc3nnc(-c4cccnc4)n3n2)c1	-1.3	-1.5	-0.8	7.0	·	-1.3
COc1ccc(NC(=O)N(C)C[C@H]2Oc3c(NC(=O)Nc4ccc(C(F)(F)F)cc4)cccc3C(=O)N([C@H](C)CO)C[C@@H]2C)cc1	0.4	15.8*	-0.9	-1.3	-1.1	6.3
CCOC(=O)/C(=N/Nc1ccccc1)c1csc(Nc2ccccc2)n1	-2.8	26.1*	-4.7	·	1.8	16.5
Cc1ccc(OCC(=O)NC(=S)Nc2ccccn2)c(Br)c1	3.1	2.2	-1.3	6.8	·	6.6
COc1ccc(NC(=O)C(=O)NCCC2CCCCN2S(=O)(=O)c2cccs2)cc1 (stereo not given)	-14.6	2.5	-2.3	-1.0	-13.9	10.1
CN(C)C(=O)C[C@@H]1CC[C@@H]2[C@H](COC[C@H](O)CN2C(=O)C2CCCC2)O1	·	·	·	·	-2.1	·
CSc1ncccc1C(=O)Nc1nc2ccc(Oc3ccccc3)cc2s1	8.8	7.2	-1.3	-12.5	45.1*	-1.7
CC(C)CC#Cc1ccc2c(c1)O[C@H](CN(C)C(=O)c1ccccn1)[C@@H](C)CN([C@@H](C)CO)S2(=O)=O	·	·	·	·	2.4	·
Cc1ccc(CNC(=O)Cn2c(=O)n(CC(=O)N3CCCCC3)c(=O)c3sccc32)cc1	-4.7	2.3	-2.6	3.0	-1.4	8.6
CN(C)CCCNC(=O)C[C@H]1CC[C@@H]2[C@H](COc3ccc(NC(=O)C4CCC4)cc3C(=O)N2C)O1	·	·	·	·	2.9	·
O=C(NNc1nc2ccccc2s1)Nc1ccc(Cl)c(Cl)c1	6.2	15.9*	-3.8	1.2	·	-9.3
C[C@H]1CN([C@@H](C)CO)C(=O)c2cc(NC(=O)Nc3ccc(C(F)(F)F)cc3)ccc2O[C@H]1CN(C)S(=O)(=O)c1ccc(F)cc1	·	·	·	·	0.0	·
C/C=C/c1ccc2c(c1)O[C@H](CN(C)C(=O)Cc1cccnc1)[C@H](C)CN([C@@H](C)CO)S2(=O)=O	·	·	·	·	-1.5	·
O=C(N/N=C/c1ccncc1)c1cccc(NC(=O)c2ccc(Cl)cc2)c1	3.6	25.5*	-1.5	-1.8	·	-1.6
SMILES	NadD inh	GRIN3A LBD mod	SMARCA2 act	Vif imaging	esBAF inh	SKN-1 inh
C[C@H](CO)N1C[C@H](C)[C@H](CN(C)S(=O)(=O)c2cccc(F)c2)OCc2cn(nn2)CCCC1=O	·	·	·	·	5.5	·
O=[N+]([O-])c1ccc(-c2ccc(/C=N/Nc3nc(NCc4ccccc4)nc(N4CCOCC4)n3)o2)cc1	22.7	10.8*	-2.3	1.0	·	-0.5
Cc1noc(C)c1S(=O)(=O)Nc1ccc2c(c1)CC(=O)N([C@H](C)CO)C[C@@H](C)[C@H](CN(C)CC1CCCCC1)O2	·	·	·	·	3.4	·
Cc1ccc(NC(=O)Cn2nnc(C(=O)Nc3ccc(F)c(Cl)c3)c2N)cc1	1.0	31.8*	0.2	-2.3	-0.1	4.1
Cc1ccccc1-c1cnc2c(c1)C(=O)N([C@@H](C)CO)C[C@@H](C)[C@H](CN(C)C(=O)c1ccccc1)O2	·	·	·	·	7.0	·
COc1cc(SC)ccc1C(=O)Nc1ccon1	2.6	-3.1	2.5	-4.3	50.7*	20.5
Cc1ccc(/C=N/NS(=O)(=O)c2ccc([N+](=O)[O-])cc2)o1	2.3	0.3	-1.3	-0.1	·	4.1
CCCC#Cc1ccc([C@H]2[C@@H](CO)N3CCCCN(C(=O)NC4CCCC4)C[C@H]23)cc1	·	·	·	·	-5.7	·
CC(C)c1cc(C(N)=O)c(NC(=O)c2cccc(COc3ccc(Cl)cc3)c2)s1	-11.4	16.0*	1.5	-2.9	·	13.2
O=C1/C(=C\c2ccc3ccccc3c2)CCCc2ccccc21	-1.0	6.7	5.8	3.2	30.4	15.9
CC(=O)COc1ccc2c(c1C)O/C(=C\c1ccco1)C2=O	-1.7	-0.5	2.9	-4.9	61.3*	20.8
CC(C)(C)CC(C)(C)c1ccc(O)c(Cc2ccc(Cl)cc2Cl)c1	4.6	11.5*	-0.6	10.2	2.3	-8.4
O=C(CC1CC1)N1CC[C@@H]2[C@H]1c1cc(-c3cccc(F)c3)ccc1N[C@@H]2CO	·	·	·	·	-5.3	·
COC(=O)c1cc(NC(=O)Nc2cccc(Cl)c2)ccc1Cl	-10.7	38.2*	-6.0	-10.3	20.9	-1.3
Cc1ccc(CNC(=O)c2nnn(CC(=O)Nc3cc(C)cc(C)c3)c2N)cc1	2.6	20.2*	-1.9	0.3	-18.4	17.5
CN1c2ccc(-c3ccccc3)cc2[C@@H]2[C@@H](CCN2C(=O)Cc2cccnc2)[C@@H]1CO	·	·	·	·	-2.1	·
CCOC(=O)c1c(C)nc(-c2ccccc2)nc1N	5.2	-0.4	0.8	2.6	49.6*	22.3
COc1ccc(C(=O)NC(=S)Nc2ccc([N+](=O)[O-])cc2C)cc1OC	-4.5	28.5*	-1.5	13.7	-4.2	3.3
COc1cc(/C=C/C(=O)c2ccc(NS(=O)(=O)c3ccc(C)cc3)cc2)ccc1OC(F)F	8.3	22.9*	-1.4	-0.4	9.6	4.6
COc1ccc(C2=CC(=O)CC(C)(C)C2=O)cc1	·	·	-0.8	·	·	·
C[C@H](CO)N1C[C@H](C)[C@@H](CN(C)C(=O)Nc2ccc3c(c2)OCO3)Oc2ccc(NS(C)(=O)=O)cc2C1=O	·	·	·	·	-1.9	·
C[C@H]1CN([C@@H](C)CO)C(=O)Cc2cc(NC(=O)c3ccncc3)ccc2O[C@@H]1CN(C)Cc1ccc2c(c1)OCO2	·	·	·	·	-0.2	·
COc1cc(/C=C/C(=O)Nc2ccc(C(C)=O)cc2)cc(OC)c1OC	1.4	0.4	-1.8	0.4	·	2.7
CCOC(=O)c1c(C)n(CC)c2c1cc(O)c1ccccc12	-3.6	-3.5	-1.3	-4.8	-0.9	10.1
CCn1nccc1C(=O)Nc1ccc(Cl)cn1	-5.0	1.7	-0.9	-25.9	·	-29.4
Cc1nc2ccccc2cc1OCc1ccc(Cl)cc1	-4.2	-13.3	-5.0	-47.5	8.2	89.5*

From PubChem
